Results taken from PubChem BioAssay (NCATS).
Results filed as inconclusive are left out. Values without a mark were called inactive. The call rests on the fitted dose curve; in most records, active means well fitted inhibition curve with a large enough effect; inconclusive means small, poorly fitted or top-dose-only effect; inactive means no such curve, though single readings can be large or run the other way.

Test: Primary qHTS for small molecule stabilizers of the endoplasmic reticulum resident proteome: Secreted ER Calcium Modulated Protein (SERCaMP) assay (AID 1508630)
Conditions: SH-SY5Y GLuc-SERCaMP (Gaussia luciferase released on ER calcium loss) secretion, thapsigargin, luminescence; series mostly up to 38.4 µM; activity change, negative = inhibition: at the top concentration
From the text: Assay Provider: Brandon K. Harvey Ph.D.
National Institute on Drug Abuse, National Institutes of Health, Baltimore, MD
Endoplasmic reticulum (ER) dysregulation is associated with human pathologies including neurodegenerative, cardiovascular, muscular, and diabetic conditions. Maintenance of ER calcium is critical for functions of the ER and its depletion can lead to loss of ER resident proteins, in a process termed exodosis. Therapeutic compounds capable of attenuating the redistribution of ER proteins under pathological conditions may slow or stop disease progression. To identify such compounds, we performed a quantitative high-throughput screen (qHTS) using the SERCaMP assay, which monitors secretion of ER resident proteins triggered by calcium depletion.
SERCaMP was initially developed as a reporter of ER calcium homeostasis using a Gaussia luciferase with a modified signal peptide and carboxy-terminus (GLuc-SERCaMP), modifications that confer secretion of the reporter in response to ER calcium depletion (Henderson et al., 2014). The assay was used to screen 9,501 compounds, including a collection of drugs approved by the FDA (US), EMA (EU), NHI (Japan), and HC (Canada) regulatory agencies (Huang et al., 2011). Since the SERCaMP reporter reflects the exodosis phenomenon (Trychta et al., 2018a), compounds identified in the screen have the potential to prevent exodosis by different mechanisms such as stabilizing ER calcium or augmenting ERS retrieval.
1. Henderson, M.J., Wires, E.S., Trychta, K.A., Richie, C.T., and Harvey, B.K. (2014). SERCaMP: a carboxy-terminal protein modification that enables monitoring of ER calcium homeostasis. Mol Biol Cell 25, 2828-2839.
2. Huang, R., Southall, N., Wang, Y., Yasgar, A., Shinn, P., Jadhav, A., Nguyen, D.T., and Austin, C.P. (2011). The NCGC pharmaceutical collection: a comprehensive resource of clinically approved drugs enabling repurposing and chemical genomics. Sci Transl Med 3, 80ps16.
3. Trychta, K.A., Back, S., Henderson, M.J., and Harvey, B.K. (2018a). KDEL Receptors Are Differentially Regulated to Maintain the ER Proteome under Calcium Deficiency. Cell Rep 25, 1829-1840 e1826.
SEQUENCE No. (1, 2, 3, etc.); […] (e.g., Cells, Incubation, Reagent, etc.); VALUE and DESCRIPTION.
1; Reagent; 5 uL; 1000 SH-SY5Y cells per wells
3; Compound; 23 nL; Control inhibitor / compound library
5; Reagent; 100 nM; Thapsigargin
7; Reagent; 1 uL; 0.5x coelenterazine
8; Detection; Luminescence; ViewLux imaging system
NOTES (numbers refer to sequence above)
1; SH-SY5Y human neuroblastoma cells stably expressing GLuc-SERCaMP (SH-SY5Y-GLuc-ASARTDL) cells were seeded in 1,536 well white tissue culture treated plates (Corning, Cat# 7464) in DMEM-high glucose-sodium pyruvate (ThermoFisher Scientific, Cat #10569) supplemented with 10% bovine growth serum (Hyclone), 10 U/ml penicillin (Gibco), 10 ug/ml streptomycin (Gibco), and 20 mM HEPES.
2; Assay plates were incubated for 5 hour at 37C in a humidified incubator containing 5% CO2.
3; qHTS libraries (23 nl, final concentrations of 1.53 uM, 7.67 uM, 38.3 uM) or controls (neutral control: DMSO, positive control: dantrolene) were added using a Kalypsis pin-tool Robotic System equipped with 1536 pinheads.
4; Cells were then incubated for 16 hours at 37C, 5% CO2.
5; Thapsigargin was added at 100 nM to deplete ER calcium stores.
6; Cells were incubated for 4 hour (37 °C, 5% CO2)
7; Gaussia luciferase in the medium was measured by adding 1 ul of 0.5x coelenterazine (final concentration 0.07x) prepared in Gaussia Luciferase Glow Assay Buffer (Pierce), without addition of the Cell Lysis Buffer Reagent.
8; Luminescence was measured using a ViewLux […] CCD imaging system (Perkin Elmer) equipped with clear filters. […] The same controls were also used for the calculation of the Z' factor, a measure of assay quality control, as previously described (Zhang et al., 1999). […]
On the % scale 0 is the no-effect control and ±100 the full control effect.

SMILES | activity change, negative = inhibition
CS(=O)(=O)Nc1cccc(-c2nccc(NCc3ccccc3)n2)c1 | 1.44%
O=C(c1cccc(F)c1)N1CCC[C@@]2(CCN(c3ccncc3)C2)C1 | -25.6%
O=c1c(-c2ccc(Cl)cc2)nc2cnc(N3CCOCC3)nc2n1-c1ccccc1 | 11.9%
Fc1ccc(Nc2ncncc2-c2ccoc2)cc1 | -10.1%
COc1cccc(Nc2ncc3nc(C)c(=O)n(C)c3n2)c1 | -23.4%
N=c1ccn2c(n1)OCC1C2O[C@@H](O)[C@H]1O (stereo not given in full) | -9.79%
C=C(C(=O)O)[C@@H]1CC[C@@]2(C)CCC[C@](C)(O)[C@@H]2C1 | 12.8%
Cn1c(=O)c(-c2ccc(Cl)cc2)nc2cnc(Nc3ccccc3)nc21 | -9.89%
COc1ccc(NC(=O)N2CC3(CCN(C(C)=O)CC3)C2)cc1 | -6.31%
O=C(Oc1ccccc1)N1CCC2(CCCN(c3ccccc3)C2)CC1 | 20%
O=C(Nc1cccc(F)c1)N1CCCC2(CCN(C(=O)c3ccncc3)CC2)C1 | 7.49%
Cc1noc(C)c1-c1cncnc1NCc1ccccc1 | 28.2%
CC(C)NC(=O)N1CC[C@@]2(CCCN(S(C)(=O)=O)C2)C1 | -12.2%
CN(C)Cc1ccccc1-c1cc(N(C)Cc2ccco2)ncn1 | -18.8%
Clc1ccccc1-c1cncnc1NCc1cccs1 | 31.3%
CC(=O)N1CCC[C@@]2(CCN(Cc3cc(C(F)(F)F)cc(C(F)(F)F)c3)C2)C1 | 55.6%
CS(=O)(=O)N1CCC2(CCN(Cc3ccncc3)CC2)CC1 | -9.48%
COc1ccc(Oc2ncc3nc(C)c(=O)n(Cc4cccc(OC)c4)c3n2)cc1 | -29.3%
N#Cc1ccccc1-c1ccc2ncnc(N3CCNCC3)c2c1 | 4.21%
CN1CCC2(CC1)CCN(C(=O)c1cc(C(F)(F)F)cc(C(F)(F)F)c1)CC2 | 50.3%

SMILES | activity change, negative = inhibition
COc1ccc(-c2nc3cnc(Oc4ccccc4)nc3n(CCC#N)c2=O)cc1 | 32.9%
CC(C)NC(=O)N1CC2(CCN(C(=O)c3ccncc3)CC2)C1 | -19.8%
COCCNc1cc(-c2ccccc2CN(C)C)ncn1 | -1.16%
Cc1nc2cnc(N3CCOCC3)nc2n(C)c1=O | -0.108%
CCNc1ncc2nc(C)c(=O)n(CCC#N)c2n1 | -20.9%
O=C(Oc1ccccc1)N1CCC[C@@]2(CCN(c3ncccn3)C2)C1 | 6.31%
CCNc1ncc2nc(-c3ccc(OC)cc3)c(=O)n(C[C@H]3CCCO3)c2n1 | -0.653%
COc1ccc(-c2nc3cnc(Nc4ccccc4)nc3n(Cc3cccs3)c2=O)cc1 | 31.1%
COCCn1c(=O)c(-c2cc(F)cc(F)c2)nc2cnc(N3CCOCC3)nc21 | 19.1%
COc1cccc(Cn2c(=O)c(-c3ccc(F)cc3)nc3cnc(OC)nc32)c1 | 10.1%
Cc1noc(C)c1-c1cc(N2CCN(C)CC2)ncn1 | 10.2%
CC(=O)N1CCC2(CCCN(C(=O)Nc3cccc(F)c3)C2)CC1 | -7.07%
COCCn1c(=O)c(-c2ccc(Cl)cc2)nc2cnc(Nc3ccccc3)nc21 | 22.9%
O=C(c1csnn1)N1CCC2(CC1)CN(C(c1ccccc1)c1ccccc1)C2 | -11.4%
COc1ccc(C(=O)N2CCC3(CC2)CN(c2ccncc2)C3)cc1 | 26%
CN(C)c1ncc2nc(-c3cccs3)c(=O)n(C[C@H]3CCCO3)c2n1 | 6.05%
COCCn1c(=O)c(-c2cccc(C#N)c2)nc2cnc(Oc3ccccc3)nc21 | -24.5%
Cc1noc(C)c1C(=O)N1CCC2(CCCN(C(=O)NC(C)C)C2)CC1 | 15.9%
CS(=O)(=O)N1CCC[C@@]2(CCN(Cc3nccs3)C2)C1 | 14.2%
O=C1N[C@@H](Cc2c[nH]c3ccccc23)C(=O)N[C@H]1Cc1c[nH]c2ccccc12 | -9.12%
